Assay results from PubChem BioAssay AID463173 (ICCB-Longwood Screening Facility, Harvard Medical School, 2010).
Out of some 52,000 compounds screened, about 4,300 (8.3%) were called active. This is one part of a sample in which actives are shown more often than they occur. Unmarked numbers belong to inactive results. No stated cut-off is given here; in the data, active means survival mostly below about 52% (no sharp cut-off); inactive means mostly above about 56%.

What follows are compounds tested on DeltatarO mutant (assay: growth inhibition of S. aureus wild type versus tarO mutant, primary screen, teichoic acid synthesis inhibitors, RN4220, OD600 (AID 463173)). Details: OD600, 18 h, hits give low values, screened at 18.75 µg/mL (by protocol).

Row | Structure (SMILES) | survival
1 | O=C(CSc1oc(-c2cccs2)nc1S(=O)(=O)c1ccccc1)Nc1ccc(F)cc1 | 55%
2 | COc1cc(CCNC(=O)c2ccc3c(c2)c(C)c(C)n3Cc2cccc(C)c2)cc(OC)c1OC | 80%
3 | CCOc1ccc(N2CC(c3nc4ccccc4n3CCOc3ccc(OC)cc3)CC2=O)cc1 (stereo not drawn) | 47% (active)
4 | CCCn1c(CN2CCN(c3ccc(OC)cc3)CC2)nc2c1c(=O)[nH]c(=O)n2C | 91%
5 | COc1ccc2nc(NS(=O)(=O)c3ccc(C)cc3)c(Nc3cc(Cl)ccc3OC)nc2c1 | 22% (active)
6 | Cc1ccc(NC(=O)CN(CCc2ccccc2)S(=O)(=O)c2ccccc2)c(C)c1 | 38% (active)
7 | CCCCOC(=O)c1ccc(NC(=O)c2sc3nc(C)cc(C)c3c2N)cc1 | 65%
8 | COc1ccc(-c2nc(-c3ccccc3)c(-c3ccc(F)cc3)[nH]2)c(OC)c1C | 5% (active)
9 | CCOc1cc(C(=O)Nc2ccc3nc(N4CCN(C)CC4)cc(C)c3c2)cc(OCC)c1OCC | 137%
10 | COCCCNC(=O)CCCn1c(=O)c2ccccc2n(CC(=O)Nc2ccc(C)cc2Cl)c1=O | 96%
11 | CCn1c2ccccc2c2cc(CN3CCN(Cc4ccccc4C)CC3)ccc21 | -3% (active)
12 | Cc1cc(Nc2ccccc2F)n2nc(-c3ccccc3)nc2n1 | 47%
13 | Cc1ccc(Cn2ccnc2SCC(=O)NCc2ccc(F)cc2)cc1 | 101%
14 | COc1ccc(NC(=O)Cn2c(=O)oc3cc(S(=O)(=O)NC4CCCC4)ccc32)cc1OC | 93%
15 | COCCCNC(=O)CCC(=O)NNc1nc2ccccc2c2nc(-c3ccccc3)nn12 | 100%
16 | O=C1N(CN2CCCCC2)c2ccccc2C12OCCCCO2 | 94%
17 | Cc1cccc(NC(=O)c2cnn(-c3ccccc3)c2-n2cccc2)c1C | 77%
18 | COc1ccc(C)cc1S(=O)(=O)Nc1cccc(-c2ccc(N3CCCC3)nn2)c1 | 78%
19 | CCc1ccc(-c2cn3nc(CC)sc3n2)cc1 | 66%
20 | CCOCCCNC(=O)c1cc2c(=O)[nH]c3ccccc3c2n1C | 116%

Row | Structure (SMILES) | survival
21 | Cc1ccc(NC(=O)c2c(NC(=O)c3ccccc3Cl)sc3c2CCC3)cc1 | 160%
22 | O=C(/C=C/c1ccccc1)Nc1cc(-c2nc3ccccc3o2)ccc1Cl | 59%
23 | Cc1ccc(Nc2c(C(C)C)c(C)c(C#N)c3nc4ccccc4n23)cc1 | 62%
24 | Cc1ccc(CCNC(=O)NCc2noc3ccccc23)cc1 | 102%
25 | Cc1cc(C)c2c(=O)c3c(oc2c1)C(=O)N(Cc1ccc(F)cc1)C3c1cccc(O)c1 (stereo not drawn) | 52% (active)
26 | CCc1nnc2n1N(C(C)=O)C(c1ccc(C(C)(C)C)cc1)=C(C(C)=O)S2 | 96%
27 | CCOC(=O)CSc1nc(-c2ccc(OCC)cc2)cc(C(F)(F)F)c1C#N | 67%
28 | Clc1ccc(OCc2nc3ccccc3n2Cc2ccccc2)c(Cl)c1 | 14% (active)
29 | Cc1cc(Br)ccc1NC(=O)C(Cc1ccccc1)NS(=O)(=O)c1ccc(Br)s1 (stereo not drawn) | 114%
30 | COc1cccc(CNC(=O)Cn2c(C)c3cnn(-c4ccccc4)c(=O)c3c2C)c1 | 94%
31 | O=C(Nc1ccc(C(=O)N2CCN(c3cccc(Cl)c3)CC2)cc1)c1nsc2ccccc12 | 79%
32 | O=C1c2[nH]nc(-c3ccccc3O)c2C(c2ccc(Cl)cc2)N1CCc1ccccc1 (stereo not drawn) | 4% (active)
33 | COc1ccccc1N1CCN(S(=O)(=O)CCNC(=O)c2cc(=O)c3ccccc3o2)CC1 | 87%
34 | COc1ccc(CCNC(=O)c2ccc3c(c2)N(Cc2ccccc2C)C(=O)c2ccccc2S3)cc1OC | 118%
35 | CCC(Cn1nnc2ccccc2c1=O)NC(=O)Nc1ccc(C)cc1 (stereo not drawn) | 55%
36 | CCn1c(SCC(=O)c2ccc([N+](=O)[O-])cc2)nnc1-c1ccc(Cl)cc1 | 70%
37 | Cc1ccc(-c2cc(C(=O)N(Cc3ccc(C(C)(C)C)cc3)Cc3ccco3)no2)cc1 | 113%
38 | O=C(CCCn1c2ccccc2c(=O)c2ccccc21)Nc1ccc(F)cc1Cl | 51%
39 | Cc1ccc(-c2noc(CNC(=O)c3ccc(C)c(Cl)c3)n2)cc1 | 49%
40 | COc1ccc(N2CCN(C(=O)c3nc(-c4ccc(Cl)cc4)n4c3CCCCC4)CC2)cc1 | 81%

Row | Structure (SMILES) | survival
41 | COc1ccc(NC(=O)CN2CCN(Cc3ccccc3Cl)S2(=O)=O)cc1Cl | 41%
42 | CCn1cc(C(=O)N2CCN(c3cccc(Cl)c3)CC2)c2cc(OC)c(OC)cc2c1=O | 54%
43 | CNC(=O)c1c(NC(=O)c2ccc(S(=O)(=O)N3CCCC(C)C3)cc2)sc2c1CCC2 (stereo not drawn) | 92%
44 | Cc1ccc(Cl)cc1N1CCN(C(=O)C2CCCN(Cc3nc(-c4cccc(Cl)c4)oc3C)C2)CC1 (stereo not drawn) | 66%
45 | COC(=O)C1=CN(CCCN2CCCC2=O)C=C(C(=O)OC)C1c1cccs1 | 77%
46 | COc1cccc(C(=O)NC(=NCCc2c[nH]c3ccc(OC)cc23)Nc2nc(C)cc(C)n2)c1 | 55%
47 | CCC(=O)N1c2ccccc2CC1C(=O)NCCc1ccccc1C (stereo not drawn) | 71%
48 | COc1cccc(N2CC(NC(=O)C3CC3)CC2=O)c1 (stereo not drawn) | 105%
49 | Cc1cc(C)cc(NC(=O)C(=O)NCCc2sc(-c3cccc(F)c3)nc2C)c1 | 80%
50 | CCOC(=O)c1cc(-c2ccccc2)n(CC(=O)NCc2ccc(C)cc2)c1C | 37% (active)
51 | c1ccc(N2CCN(Cc3cccn3-c3nnc(N4CCN(C5CCCCC5)CC4)s3)CC2)cc1 | 76%
52 | CCOc1ccc2[nH]c(=O)c(CN(Cc3ccccc3OC)C(=O)N3CCCC3)cc2c1 | 96%
53 | CCc1nc2sc3c(N4CCC(C)CC4)ncnc3c2c2c1CCCC2 | 134%
54 | Cc1ccc(C(c2sc3nc(-c4ccco4)nn3c2O)N2CCCCC2)cc1 (stereo not drawn) | 93%
55 | CCOc1ccc(CN2CCN(S(=O)(=O)c3ccc(Cl)cc3)CC2)cc1 | 27% (active)
56 | CC(=O)c1cccc(NC(=O)CSc2nc3c(=O)n(C)c(=O)n(C)c3n2C)c1 | 79%
57 | Cc1cccc(OCCSc2nc3ccccc3n2CC(=O)N2CCOCC2)c1 | 44% (active)
58 | Cc1ccc(-c2nnc(SCC(=O)c3ccc(Cl)cc3)n2-c2ccccc2)cc1 | 85%
